Measurements from PubChem BioAssay AID1159580 (chemical genetic matrix, 2015).
Where “and” joins values, the source holds several entries; their conditions need not be identical. Equal entries are not always repeated. The whole screen tested about 5,500 compounds, of which about 2,000 (36%) were called active. Not shown: some 18% with an inconclusive outcome. Rule as the data show it: active = normalized growth mostly below about 0.91 (no sharp cut-off); inconclusive = no clear call, values can overlap the other calls; inactive = mostly above about 0.92. Some of the results follow.

Test: chemical genetic growth profiling, strain panel (AID 1159580);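 also: tested at 20 µM; growth read once vehicle control cultures reached saturation at 30 °C; 1 = growth at the plate median or of vehicle wells; lower values mean less growth of the strain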
Conditions: S. cerevisiae deletion strains, growth OD

Measured: normalized growth

Oc1c(Br)cc(Br)c2cccnc12
active: locus YAL013W, strain DEP1, hits give low values 0.0586 | locus YAL021C, strain ccr4, hits give low values 0.0663 | locus YAL026C, strain drs2, hits give low values 0.0631 | locus YAL030W, strain snc1, hits give low values 0.055 | locus YBL061C, strain skt5, hits give low values 0.0586 | locus YBR009C, strain hhf1, hits give low values 0.0623 | locus YBR021W, strain FUR4, hits give low values 0.0949 | locus YBR023C, strain chs3, hits give low values 0.0634 | locus YBR171W, strain sec66, hits give low values 0.0756 | locus YBR229C, strain ROT2, hits give low values 0.0506 | locus YBR231C, strain swc5, hits give low values 0.0629 | locus YBR279W, strain paf1, hits give low values 0.0612 | locus YCL011C, strain gbp2, hits give low values 0.0575 | locus YCL016C, strain dcc1, hits give low values 0.0701 | locus YCL029C, strain bik1, hits give low values 0.07 | locus YCL061C, strain MRC1, hits give low values 0.0647 | locus YCL069W, strain vba3, hits give low values 0.0645 | locus YCR088W, strain abp1, hits give low values 0.0595 | locus YDL005C, strain med2, hits give low values 0.0726 | locus YDL035C, strain GPR1, hits give low values 0.0512 | locus YDL040C, strain nat1, hits give low values 0.0563 | locus YDL074C, strain BRE1, hits give low values 0.0885 | locus YDL101C, strain DUN1, hits give low values 0.0585 | locus YDL134C, strain PPH21, hits give low values 0.0526 | locus YDL185W, strain tfp1, hits give low values 0.0677 | locus YDL192W, strain arf1, hits give low values 0.0671 | locus YDR001C, strain nth1, hits give low values 0.0572 | locus YDR069C, strain doa4, hits give low values 0.0693 | locus YDR101C, strain arx1, hits give low values 0.0674 | locus YDR137W, strain rgp1, hits give low values 0.107 | locus YDR150W, strain NUM1, hits give low values 0.0621 | locus YDR159W, strain sac3, hits give low values 0.0892 | locus YDR162C, strain NBP2, hits give low values 0.0492 | locus YDR195W, strain ref2 0.126 | locus YDR297W, strain sur2, hits give low values 0.0575 | locus YDR318W, strain mcm21, hits give low values 0.071 | locus YDR334W, strain swr1, hits give low values 0.0608 | locus YDR335W, strain msn5, hits give low values 0.0583 | locus YDR388W, hits give low values 0.0637 | locus YDR392W, strain spt3, hits give low values 0.0808 | locus YDR502C, strain sam2, hits give low values 0.0753 | locus YEL003W, strain gim4, hits give low values 0.0546 | locus YEL037C, strain rad23, hits give low values 0.0573 | locus YEL061C, strain CIN8 (second series), hits give low values 0.145 | locus YEL061C, strain CIN8, hits give low values 0.05 | locus YER015W, strain faa2, hits give low values 0.0595 | locus YER016W, strain bim1, hits give low values 0.0608 | locus YER110C, hits give low values 0.0879 | locus YER111C, strain swi4, hits give low values 0.0694 | locus YER155C, strain BEM2 (second series), hits give low values 0.0894 | locus YER155C, strain BEM2, hits give low values 0.0691 | locus YER167W, strain BCK2, hits give low values 0.0561 | locus YFR010W, strain ubp6, hits give low values 0.0731 | locus YGL078C, strain dbp3, hits give low values 0.0674 | locus YGL086W, strain mad1, hits give low values 0.0628 | locus YGL167C, strain pmr1, hits give low values 0.079 | locus YGL173C, strain kem1, hits give low values 0.0675 | locus YGL227W, strain vid30, hits give low values 0.0683 | locus YGL240W, strain doc1, hits give low values 0.0807 | locus YGL248W, strain PDE1, hits give low values 0.0474 | locus YGL253W, strain hxk2, hits give low values 0.0544 | locus YGR078C, strain PAC10, hits give low values 0.0525 | locus YGR135W, strain pre9, hits give low values 0.0723 | locus YGR229C, strain SMI1, hits give low values 0.0593 | locus YGR252W, strain gcn5, hits give low values 0.146 | locus YHR013C, strain ard1, hits give low values 0.115 | locus YHR027C, strain rpn1, hits give low values 0.0627 | locus YHR030C, strain SLT2, hits give low values 0.0528 and 0.107 | locus YHR079C, strain IRE1 (second series), hits give low values 0.0637 | locus YHR079C, strain IRE1, hits give low values 0.113 | locus YHR094C, strain hxt1, hits give low values 0.0678 | locus YHR129C, strain ARP1, hits give low values 0.059 | locus YHR142W, strain chs7, hits give low values 0.0809 | locus YHR200W, strain rpn10, hits give low values 0.0663 | locus YIL066C, strain RNR3, hits give low values 0.051 | locus YIL073C, strain SPO22, hits give low values 0.15 | locus YIL125W, strain kgd1, hits give low values 0.0707 | locus YIR030C, strain dcg1, hits give low values 0.0676 | locus YJL092W, strain hpr5, hits give low values 0.0584 | locus YJL095W, strain BCK1 (second series), hits give low values 0.0568 | locus YJL095W, strain BCK1, hits give low values 0.0606 and 0.106 | locus YJL115W, strain asf1, hits give low values 0.072 | locus YJL129C, strain trk1, hits give low values 0.0904 | locus YJL134W, strain LCB3, hits give low values 0.0513 | locus YJL154C, strain vps35, hits give low values 0.0576 | locus YJL164C, strain tpk1, hits give low values 0.0622 | locus YJL166W, strain qcr8, hits give low values 0.0631 | locus YJL168C, strain set2, hits give low values 0.0664 | locus YJL187C, strain SWE1 (second series), hits give low values 0.0507 | locus YJR043C, strain POL32, hits give low values 0.0636 | locus YJR066W, strain TOR1, hits give low values -4.7e-05
